Here are results for five molecules from PubChem BioAssay (EPA / NIEHS).

The source made the active and inactive calls. How the source made its calls: active means hit-call score of the fitted dose curve at least 0.9, where 1 is the maximum; inactive means score below 0.9.

The term AC50 denotes the concentration at which the activity in the assay is half-maximal.

Holding throughout (settings): mRNA level, 48 h; actives raise or lower the signal
Read-out in test [1]: Early growth response protein 1 (EGR1) transcription factor, EGR1 (gene 1958)
As to the kind of experiment: LTEA_HepaRG_EGR1: Life Technologies and Expression Analysis (LTEA) Assay for Early growth response protein 1 (EGR1) transcription factor using HepaRG (AID 2283490). Put shortly:
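Differentiated human HepaRG cells in serum-free induction medium were exposed in duplicate for 48 h to eight concentrations (top 100 uM, half-log steps) in 0.5% DMSO. EGR1 mRNA was quantified by qRT-PCR, normalized to ACTB, GAPDH and POLR2A, and fitted bidirectionally versus DMSO.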

Read-out in test [2]: Ezrin (EZR), EZR (gene 7430)
As to the kind of experiment: LTEA_HepaRG_EZR: Life Technologies and Expression Analysis (LTEA) Assay for Ezrin (EZR) using HepaRG (AID 2283491). Put shortly: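 Read-out is EZR transcript level by qRT-PCR, normalized to three housekeeping genes and fitted bidirectionally against the DMSO control. Human HepaRG cells received test chemicals for 48 h at eight half-log concentrations up to 100 uM in 0.5% DMSO.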

Read-out in test [3]: Cytochrome P450 3A7 (Homo sapiens) (UniProt P24462)
As to the kind of experiment: LTEA_HepaRG_CYP3A7: Life Technologies and Expression Analysis (LTEA) Assay for CYP3A7 using HepaRG (AID 2283492). In outline:
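Human HepaRG liver cells, 48 h post-plating, switched to serum-free induction medium and exposed in duplicate for 48 h. Dosing: 100 uM top, half-log dilutions, 8 points, 0.5% DMSO vehicle. Read-out: CYP3A7 mRNA, gain or loss fitted against DMSO baseline.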

Read-out in another test: CYP3A5 (gene 1577)
Nature of the test: LTEA_HepaRG_CYP3A5: Life Technologies and Expression Analysis (LTEA) Assay for CYP3A5 using HepaRG (AID 2283493). In outline: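 HepaRG plated 48 h, switched to serum-free induction medium, chemicals added 48 h (max 100 uM, half-log, 0.5% DMSO). RNA isolated; CYP3A5 by TaqMan qRT-PCR. Gain/loss vs DMSO.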

Read-out in test [4]: Fatty Acid-Binding Protein 1 (FABP1), FABP1 (gene 2168)
Nature of the test: LTEA_HepaRG_FABP1: Life Technologies and Expression Analysis (LTEA) Assay for Fatty Acid-Binding Protein 1 (FABP1) using HepaRG (AID 2283494). Put shortly:
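Differentiated human HepaRG cells were exposed in duplicate for 48 h in serum-free induction medium to 8-point half-log concentration series topping at 100 uM in 0.5% DMSO. FABP1 mRNA measured by TaqMan qRT-PCR, normalized to ACTB/GAPDH/POLR2A; bidirectional fit versus DMSO.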

Read-out in test [5]: Cytochrome P450 4A22 (Homo sapiens) (UniProt Q5TCH4)
As to the kind of experiment: LTEA_HepaRG_CYP4A22: Life Technologies and Expression Analysis (LTEA) Assay for Cytochrome P450 4A22 (CYP4A22) using HepaRG (AID 2283495). Put shortly: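 Readout is CYP4A22 transcript induction or loss, quantified by qRT-PCR and normalized to ACTB, GAPDH and POLR2A. Human HepaRG cells receive test chemicals for 48 h at eight half-log concentrations from 100 uM in 0.5% DMSO.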

Read-out in test [6]: Cytochrome P450 7A1 (Homo sapiens) (UniProt P22680)
Nature of the test: LTEA_HepaRG_CYP7A1: Life Technologies and Expression Analysis (LTEA) Assay for Cytochrome P450 7A1 (CYP7A1) using HepaRG (AID 2283496). Put shortly: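 HepaRG cells plated 48 h, then switched to serum-free induction medium and exposed in duplicate for 48 h to 8-point half-log series from 100 uM in 0.5% DMSO. CYP7A1 mRNA by qRT-PCR (TaqMan), normalized to ACTB/GAPDH/POLR2A; bidirectional fit versus DMSO.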

Read-out in test [7]: Glutathione S-Transferase (GSTA2), GSTA2 (gene 2939)
As to the kind of experiment: LTEA_HepaRG_GSTA2: Life Technologies and Expression Analysis (LTEA) Assay for Glutathione S-Transferase (GSTA2) using HepaRG (AID 2283497). In outline:
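Human HepaRG cells, plated 48 h, then exposed in serum-free induction medium for 48 h to eight half-log concentrations up to 100 uM in 0.5% DMSO, duplicate. GSTA2 mRNA by qRT-PCR, normalized to ACTB/GAPDH/POLR2A; bidirectional fit versus DMSO.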

Read-out in test [8]: Glutamate-cysteine ligase catalytic (GCLC), GCLC (gene 2729)
As to the kind of experiment: LTEA_HepaRG_GCLC: Life Technologies and Expression Analysis (LTEA) Assay for Glutamate-cysteine ligase catalytic (GCLC) using HepaRG (AID 2283498). In outline: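 Differentiated human HepaRG cells, plated 48 h then switched to serum-free induction medium, were exposed in duplicate for 48 h to 8 half-log concentrations topping at 100 uM in 0.5% DMSO. GCLC mRNA was quantified by qRT-PCR against ACTB, GAPDH and POLR2A.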

Read-out in test [9]: growth arrest and DNA damage 45 (GADD45G), GADD45G (gene 10912)
Nature of the test: LTEA_HepaRG_GADD45G: Life Technologies and Expression Analysis (LTEA) Assay for growth arrest and DNA damage 45 (GADD45G) using HepaRG (AID 2283499). Put shortly: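 Gain or loss of GADD45G mRNA, quantified by TaqMan qRT-PCR against three housekeeping genes, is fitted in both directions relative to 0.5% DMSO. Human HepaRG cultures receive test chemical for 48 h at up to 100 uM.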

Read-out in test [10]: Glutamate-cysteine ligase regulatory (GCLM), GCLM (gene 2730)
As to the kind of experiment: LTEA_HepaRG_GCLM: Life Technologies and Expression Analysis (LTEA) Assay for Glutamate-cysteine ligase regulatory (GCLM) using HepaRG (AID 2283500). In outline: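 Cells were plated, cultured 48 h, switched to serum-free induction medium, then dosed in duplicate for 48 h at eight half-log concentrations up to 100 uM. RNA was then profiled by qRT-PCR; gain or loss versus DMSO was fitted.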

Read-out in test [11]: Glutathione S-transferase M3 (GSTM3), GSTM3 (gene 2947)
Nature of the test: LTEA_HepaRG_GSTM3: Life Technologies and Expression Analysis (LTEA) Assay for Glutathione S-transferase M3 (GSTM3) using HepaRG (AID 2283501). Put shortly: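 HepaRG, plated 48 h, then serum-free induction medium; test chemical 48 h, duplicate; 100 uM top, half-log x8, 0.5% DMSO. Read-out: GSTM3 mRNA (TaqMan qRT-PCR, Fluidigm array). Bidirectional fit vs DMSO.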

Read-out in test [12]: Hypoxia-inducible factor 1-alpha (Homo sapiens) (UniProt Q16665)
Nature of the test: LTEA_HepaRG_HIF1A: Life Technologies and Expression Analysis (LTEA) Assay for Hypoxia-inducible factor 1 (HIF1A) Trancription factor using HepaRG (AID 2283503). In outline:
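Differentiated HepaRG cells in serum-free induction medium exposed 48 h, in duplicate, to 8-point half-log series from 100 uM in 0.5% DMSO. HIF1A mRNA measured by TaqMan qRT-PCR, normalized to ACTB/GAPDH/POLR2A, fitted bidirectionally versus DMSO.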

Read-out in test [13]: 3-Hydroxy-3-Methylglutaryl-CoA Synthase 2 (HMGCS2), HMGCS2 (gene 3158)
Nature of the test: LTEA_HepaRG_HMGCS2: Life Technologies and Expression Analysis (LTEA) Assay for 3-Hydroxy-3-Methylglutaryl-CoA Synthase 2 (HMGCS2) using HepaRG (AID 2283504). In outline: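 HepaRG, plated 48 h then switched to serum-free induction media; cmpd 8-pt, max 100 uM, 1/2-log, 0.5% DMSO, n=2, 48 h. HMGCS2 mRNA by Fluidigm TaqMan qRT-PCR, ACTB/GAPDH/POLR2A norm; bidirectional fit vs DMSO.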

Read-out in another test: HGF (gene 3082)
As to the kind of experiment: LTEA_HepaRG_HGF: Life Technologies and Expression Analysis (LTEA) Assay for Hepatocyte Growth Facto (HGF) using HepaRG (AID 2283505). In outline: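 Read-out is HGF transcript level by qRT-PCR, normalized to three housekeeping genes, fitted bidirectionally against 0.5% DMSO vehicle. Human HepaRG cells received test chemicals for 48 h at up to 100 uM.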

Read-out in test [14]: Insulin Like Growth Factor 1 (IGF1), IGF1 (gene 3479)
Nature of the test: LTEA_HepaRG_IGF1: Life Technologies and Expression Analysis (LTEA) Assay for Insulin Like Growth Factor 1 (IGF1) using HepaRG (AID 2283506). Put shortly:
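HepaRG, plated 48 h, then switched to serum-free induction media; test chemical 8-pt half-log from 100 uM (0.5% DMSO), duplicate, 48 h. Lysis in RLT, TaqMan qRT-PCR, norm. ACTB/GAPDH/POLR2A. Bidirectional fit vs DMSO.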

Read-out in test [15]: Intercellular Adhesion Molecule 1 (ICAM1), ICAM1 (gene 3383)
Nature of the test: LTEA_HepaRG_ICAM1: Life Technologies and Expression Analysis (LTEA) Assay for Intercellular Adhesion Molecule 1 (ICAM1) using HepaRG (AID 2283507). In outline:
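Readout is qRT-PCR mRNA level, normalized to three housekeeping genes and fitted bidirectionally against 0.5% DMSO vehicle. Human HepaRG cultures received compound for 48 h, top concentration 100 uM with half-log dilutions.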

Read-out in test [16]: Insulin-like growth factor-binding protein 1 (IGFBP1), IGFBP1 (gene 3484)
As to the kind of experiment: LTEA_HepaRG_IGFBP1: Life Technologies and Expression Analysis (LTEA) Assay for Insulin-like growth factor-binding protein 1 (IGFBP1) using HepaRG (AID 2283508). In outline:
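Thawed HepaRG cells are plated for 48 h, switched to serum-free induction medium, then dosed in duplicate for another 48 h (100 uM top, half-log steps). Lysates in RLT go to qRT-PCR, and gain or loss of signal is fitted relative to vehicle.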

Read-out in test [17]: Interleukin 6 (IL6), IL6 (gene 3569)
As to the kind of experiment: LTEA_HepaRG_IL6: Life Technologies and Expression Analysis (LTEA) Assay for Interleukin 6 (IL6) using HepaRG (AID 2283509). Put shortly: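 Differentiated human HepaRG cells, plated 48 h then switched to serum-free induction medium, were exposed in duplicate for 48 h to eight half-log concentrations up to 100 uM in 0.5% DMSO. IL6 mRNA measured by qRT-PCR, normalized to ACTB/GAPDH/POLR2A.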

Read-out in test [18]: Heat shock 70 kDa protein 1 (HSPA1A), gene 3303
As to the kind of experiment: LTEA_HepaRG_HSPA1A: Life Technologies and Expression Analysis (LTEA) Assay for Heat shock 70 kDa protein 1 (HSPA1A) using HepaRG (AID 2283502). In outline:
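Readout is HSPA1A transcript level by microfluidic qRT-PCR, normalized to three housekeeping genes and analysed for gain or loss of signal relative to 0.5% DMSO. Human HepaRG cultures received test chemicals for 48 h at up to 100 uM.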

Sequence of Cytochrome P450 3A7 (Homo sapiens) (P24462 whole entry, looked up): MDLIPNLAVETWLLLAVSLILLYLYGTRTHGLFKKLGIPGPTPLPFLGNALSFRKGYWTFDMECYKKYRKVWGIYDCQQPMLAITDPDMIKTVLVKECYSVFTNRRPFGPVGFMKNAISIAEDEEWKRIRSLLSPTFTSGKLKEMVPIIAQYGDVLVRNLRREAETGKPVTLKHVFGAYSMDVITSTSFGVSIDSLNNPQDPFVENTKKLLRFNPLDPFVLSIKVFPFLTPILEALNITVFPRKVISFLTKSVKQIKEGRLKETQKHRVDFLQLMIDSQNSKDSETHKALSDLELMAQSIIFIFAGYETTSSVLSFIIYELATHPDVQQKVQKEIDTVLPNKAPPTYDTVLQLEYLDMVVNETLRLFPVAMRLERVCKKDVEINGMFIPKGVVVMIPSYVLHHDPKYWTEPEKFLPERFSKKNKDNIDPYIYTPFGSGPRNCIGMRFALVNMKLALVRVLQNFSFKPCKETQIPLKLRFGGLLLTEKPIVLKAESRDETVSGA
Sequence of Hypoxia-inducible factor 1-alpha (Homo sapiens) (Q16665 whole entry, looked up): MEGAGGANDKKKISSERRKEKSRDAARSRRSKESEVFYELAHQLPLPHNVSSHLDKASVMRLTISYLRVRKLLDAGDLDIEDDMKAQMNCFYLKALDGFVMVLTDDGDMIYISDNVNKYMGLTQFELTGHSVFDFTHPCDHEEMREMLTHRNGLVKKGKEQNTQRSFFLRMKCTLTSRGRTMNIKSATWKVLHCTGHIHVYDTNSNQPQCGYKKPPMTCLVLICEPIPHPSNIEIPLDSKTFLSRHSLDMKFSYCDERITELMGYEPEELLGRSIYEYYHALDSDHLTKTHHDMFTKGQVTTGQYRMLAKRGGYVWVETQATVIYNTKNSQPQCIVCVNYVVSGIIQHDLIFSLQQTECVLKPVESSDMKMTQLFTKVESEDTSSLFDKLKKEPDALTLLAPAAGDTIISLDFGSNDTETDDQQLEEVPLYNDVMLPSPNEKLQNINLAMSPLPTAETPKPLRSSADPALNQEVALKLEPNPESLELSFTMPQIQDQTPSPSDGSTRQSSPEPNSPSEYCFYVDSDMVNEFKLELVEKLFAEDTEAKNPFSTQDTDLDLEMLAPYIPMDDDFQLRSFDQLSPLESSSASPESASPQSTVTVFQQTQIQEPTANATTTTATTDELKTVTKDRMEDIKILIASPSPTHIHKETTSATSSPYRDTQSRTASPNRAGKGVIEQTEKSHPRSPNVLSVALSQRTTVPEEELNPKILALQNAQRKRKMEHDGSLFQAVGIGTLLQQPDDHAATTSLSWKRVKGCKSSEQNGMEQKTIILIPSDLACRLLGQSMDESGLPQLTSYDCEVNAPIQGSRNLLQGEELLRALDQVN

As to `CSC(=O)c1c(C(F)F)nc(C(F)(F)F)c(C(=O)SC)c1CC(C)C`, the molecule was classed as inactive (in test [1]; in test [2]; with CYP3A5 (gene 1577); in test [6]; in test [8]; in [10]). Besides, the result (in test [11]; in test [12]; with HGF (gene 3082); in test [15]; in test [17]) was inactive. In addition, the AC50 was 12.6 µM (active) in test [3]; 9.87 µM (active) in [4]; 80.7 µM (active) in test [5]; 88.2 µM (active) in test [7]; 65.3 µM (active) in [9]; 85.8 µM (active) in [13]. The figures for the AC50 in test [14] and in test [16] were 66 µM (active) and 49.8 µM (active), respectively.
Regarding `CC(C)(C)C(=O)C(Oc1ccc(Cl)cc1)n1cncn1` (configuration not stated), the result (in test [1]; in test [2]; with CYP3A5 (gene 1577); in test [6]; in test [8]; in [9]) was inactive. Also, the call (in [10]; in test [11]; in test [18]; in test [12]; in [13]; with HGF (gene 3082)) was inactive. For the same molecule, the result in test [15], in test [16] and in [17] was inactive. Also, the AC50 in test [3] was 12.1 µM (active); in test [4], 50 µM (active); in [5], 30.1 µM (active).
As for `COCC(C)N(C(=O)CCl)c1c(C)csc1C` (configuration not stated), the result (in [1]; in test [2]; in test [3]; in the test with CYP3A5 (gene 1577); in [9]; in test [10]) was inactive. The molecule was called inactive (in [11]; in test [13]; with HGF (gene 3082); in test [15]; in test [16]). Besides, the AC50 in test [4] is 50 µM (active); in test [6] it was 29.5 µM (active); in test [7], 25 µM (active); in test [8], 50 µM (active); in [14], 50 µM (active); in [17] it was 22.7 µM (active).
In the case of `CCNP(=S)(OC)O/C(C)=C/C(=O)OC(C)C` (configuration not stated), the result (in test [1]; in [2]; with CYP3A5 (gene 1577); in test [4]; in test [5]; in test [6]) was inactive. The molecule was classed as inactive (in [7]; in test [8]; in test [9]; in test [11]; in test [12]; with HGF (gene 3082)). Besides, the result in test [15], in test [16] and in [17] was inactive. For the same molecule, the AC50 in test [3] was 4.03 µM (active); in test [10], 9.92 µM (active); in test [13], 25.8 µM (active); in test [14], 50 µM (active).
On to `O=C(Nc1ccccc1-c1ccc(Cl)cc1)c1cccnc1Cl`, for which the molecule was classed as inactive (in test [1]; in [2]; in test [3]; with CYP3A5 (gene 1577); in test [5]; in test [7]). For the same molecule, the result (in [8]; in test [9]; in test [10]; in test [11]; in [12]; in the test with HGF (gene 3082)) was inactive. The molecule was classed as inactive in test [15], in test [16] and in test [17]. The AC50 is 33.9 µM (active) in [4], 17 µM (active) in [6], 52.5 µM (active) in test [13] and 52.5 µM (active) in [14].
